Screening data from PubChem BioAssay.
Most compounds without a hit are left out; they make up all but 6% or so of the library.
D1 PAM: enhances dopamine response at the human D1 receptor. P21728. HEK293 TREx D1 cells, calcium flux, dopamine EC20 potentiation. potentiation, % at 10 µM. 360,000 tested, 0.036% active; in the data active means potentiation above about 30%; further: 0% is about no effect
BCR signal inh: blocks chronic active B-cell receptor signaling; 340,000 tested, 0.05% active; ABC-DLBCL IkBa-CBG/CBR reporter, luminescence ratio, 4 h; Potency, µM (titrated, usually from 46.1 µM), for the others: top-dose activity change, negative = inhibition, actives largely listed as inhibitors; active means well fitted inhibition curve with a large enough effect in the signal ratio, with a control signal flat, not every such curve was filed as active; inconclusive means small, poorly fitted or top-dose-only effect, or effect the other way, or a change in a side signal; the % refers to the signal ratio;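 further: potency means the concentration at half of the fitted maximal effect; plate controls were basal doxycycline-induced cells for no effect and cells given 10 µM MG132 for full effect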
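TMD8 ABC-DLBCL cells carrying doxycycline-inducible green luciferase fused to IkappaBalpha plus unfused red luciferase were exposed to compounds (up to 46 uM) for 4 hrs at 37C. Activity came from the overlap-corrected green/red luminescence ratio.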
D1 antagonist: human D1 dopamine receptor antagonism; HEK293 TREx D1 cells, calcium flux, dopamine EC80; stronger effect = lower value; P21728; activity change, negative = inhibition, % at 10 µM; 360,000 tested, 3.2% active; in the data active means activity change below about -30%; further: on the % scale 0 is the no-effect control and ±100 the full control effect
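Compound effects on dopamine-evoked calcium signalling were measured in tetracycline-induced HEK293 Trex D1 cells. Dopamine at EC80 followed a 180 s compound pre-read, and fluorescence was tracked kinetically for 180 s more.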
DRD3 agonist: activates the human D3 dopamine receptor. D3R DiscoveRx beta-arrestin cells, luminescence, 90 min. max activation, %. 410,000 tested, 0.58% active; in the data active means max activation above about 30%; further: 0% is about no effect
Target sequence (P35462 whole entry, looked up): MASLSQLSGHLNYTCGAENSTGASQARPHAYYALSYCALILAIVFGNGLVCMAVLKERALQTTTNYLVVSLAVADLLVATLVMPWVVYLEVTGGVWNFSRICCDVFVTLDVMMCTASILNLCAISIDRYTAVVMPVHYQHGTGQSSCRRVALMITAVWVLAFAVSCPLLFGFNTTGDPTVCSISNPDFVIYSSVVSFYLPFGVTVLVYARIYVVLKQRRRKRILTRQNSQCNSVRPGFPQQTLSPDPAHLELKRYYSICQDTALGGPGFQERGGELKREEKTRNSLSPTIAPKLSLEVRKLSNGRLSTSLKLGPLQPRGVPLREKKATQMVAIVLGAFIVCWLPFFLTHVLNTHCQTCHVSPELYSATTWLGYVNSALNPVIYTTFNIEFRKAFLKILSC
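Cells at 1500/well, incubated overnight, then treated with pinned compounds (dopamine as control) for 90 min at 37 degrees C. DiscoveRx reagent added for 30 - 60 minutes at room temperature; luminescence read.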
D1 agonist: agonists of human D1 dopamine receptor; HEK293 T-REx D1 cells, calcium flux, agonist mode; activation, % at 2 µM; 360,000 tested, 1% active; in the data active means activation above about 30%; further: 0% is about no effect
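Tetracycline-induced HEK293 TREx D1 cells, force-coupled to calcium signalling, were dye-loaded with a no-wash calcium kit. Compound was pin-added after a 10 s baseline. Fluorescence was read kinetically at 1 cycle/s for 180 s, with calcium rises flagged as agonism.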
D3 antag: blocks the human D3 dopamine receptor; max response, negative = inhibition, %; 360,000 tested, 2.5% active; P35462; D3R cells, DiscoveRx beta-arrestin luminescence, antagonist mode; stronger effect = lower value; in the data active means max response below about -50%; inconclusive means no clear call, values can overlap the other calls; further: on the % scale 0 is the no-effect control and ±100 the full control effect
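Cells expressing the human receptor were seeded at 1500 cells/well, incubated overnight at 37 degrees C in 5% CO2, then exposed to library compounds with dopamine controls for 90 minutes at 37 degrees C before luminescent detection.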
* hit, by the source's call; ? = inconclusive; . = no result given; ! = a repeat was not active.

SMILES | D1 PAM | BCR signal inh | D1 antagonist | DRD3 agonist | D1 agonist | D3 antag
CCC(=O)Nc1cccc(NC(=O)c2ccc(C)cc2Cl)c1 | -4 | ? | -46* | -2 | 0 | 2
CN(C)CCCOc1ccc(Cl)cc1Br | -6 | -6% | 9 | -29 | 8 | ?
O=C(COc1ccc(Cl)cc1)NCc1nnc(SCC(=O)NC2CCCCC2)o1 | -5 | 0% | -33* | 2 | 20 | 19
O=C1c2ccccc2-c2cccc(NS(=O)(=O)c3ccc(C(F)(F)F)cc3)c21 | 0 | -3% | 3 | 1 | 55* | 22
Cc1sc2ncnc(OCC(=O)NCc3cccs3)c2c1C | -2 | ? | -5 | 7 | -1 | -83*
Cc1ccc2c(c1)N(C(=O)CCC(=O)N1CCN(c3ccccc3)CC1)CCO2 | -11 | -17% | -50* | 2 | 2 | 30
COc1ccccc1CNC(=O)C(C)NS(=O)(=O)c1ccc(Br)cc1 (centres undefined) | -4 | 4% | 5 | 2 | 0 | -68*
COCC1CCCCN1C(=O)c1cc(COc2ccc3ncccc3c2)on1 (centres undefined) | -1 | 1% | -27 | 15 | 12 | 11
COc1cccc2cc(C(=O)NCCc3ccccc3)oc12 | -6 | ? | -34* | -8 | 57* | 2
Cc1cc(C)c2c(c1)/C(=N/NS(=O)(=O)c1ccc(Br)cc1)CCC2 | 0 | ? | 10 | 7 | 3 | 6
Cc1ccccc1-n1nnnc1Sc1nnnn1-c1ccccc1 | -3 | ? | . | -9 | -2 | 7
COc1ccccc1NS(=O)(=O)c1cc(C(=O)NCC(c2ccco2)N2CCCCC2)ccc1C (centres undefined) | -2 | ? | 2 | -25 | -2 | ?
C=CCNC(=S)NNC(=O)CC12CC3CC(CC(C3)C1)C2 | -15 | -1% | -42* | 8 | 1 | 9
Cc1nc(N2CCOCC2)c2c(C(=O)N3CCN(c4cc(Cl)ccc4C)CC3)c(C)oc2n1 | -9 | . | -6 | -14 | 3 | .
COc1ccc(OCCN2CCN(C(=O)c3ccc(OC(F)F)c(OC)c3)CC2)cc1 | 0 | 0% | -20 | 123* | 7 | 14
O=C(c1cccc(S(=O)(=O)N2CCCCCC2)c1)N1CCN(c2ccccc2F)CC1 | 6 | 4% | 8 | -1 | 2 | -2
CC(=O)c1ccc(OCC(C)Oc2ccc(C#N)cc2)cc1 (centres undefined) | -3 | 7% | 3 | -10 | 22 | -6
COc1ccc(-c2nn3c(-c4ccc(F)cc4)nnc3s2)cc1 | -10 | ? | 5 | -1 | 0 | 11
COc1ccc(C(=O)Nc2ccc(Nc3ccccc3)cc2)cc1OC | -10 | -2% | -37* | 1 | -1 | -3
CSc1ccccc1N1CCN(C(=O)Nc2ccc3c(c2)NC(=O)CO3)CC1 | -12 | ? | -49* | -5 | 15 | -24
O=Cc1c(NCc2ccccc2)c2ccccc2[nH]c1=O | -1 | -3% | 6 | -1 | 3 | 5
COc1ccccc1/C=C/CN1CCC(Oc2cc(C(=O)NC3CC3)ccc2OC)CC1 | -5 | -2% | -73* | -7 | 11 | -77*
CCc1ccc(NC(=O)CCCc2nnc3n(CC(C)C)c(=O)c4sccc4n23)cc1 | 0 | . | -4 | -14 | 3 | .
CO/N=C(\C(=O)N[C@@H]1C(=O)N2C(C(=O)O)=C(CSc3nnnn3C)CS[C@H]12)c1csc(N)n1 | . | . | . | 6 | . | .
COc1ccc(-c2cc(C(F)(F)F)nc(SCCC(=O)Nc3cc(C)ccc3O)n2)cc1 | -1 | . | 9 | 37* | 2 | .
SMILES | D1 PAM | BCR signal inh | D1 antagonist | DRD3 agonist | D1 agonist | D3 antag
COc1cc(NCCCC(C)N)c2ncccc2c1 (centres undefined) | -6 | ? | 4 | -10 | 3 | -54*
COc1ccc(OC)c(CN2CCN(Cc3cccc4ccccc34)CC2)c1 | -15 | 0% | -67* | -1 | 2 | -54*
Cc1cccc(C)c1NC(=O)N1CCN(c2nc3ccccc3s2)CC1 | -5 | ? | -1 | 1 | 8 | 11
O=C(Nc1ccc(Oc2ccccc2)cc1)c1ccc(F)c(S(=O)(=O)N2CCN(c3ccccc3F)CC2)c1 | 1 | 8% | -7 | 14 | -1 | .
CCOc1ccc(NC(=O)NCCN2CCN(c3ccccc3F)CC2)cc1 | -23 | 0% | -61*! | 8 | 4 | -69*
Cc1ccc2c(c1)-c1nc(-c3ccc4c(c3)NC(=O)CO4)cc(-c3ccc(Cl)cc3)c1CO2 | -2 | . | 8 | 1 | -1 | .
O=C(CN(c1ccc(Cl)c(C(F)(F)F)c1)S(=O)(=O)c1ccccc1)N/N=C/c1cccc2c1OCCO2 | 1 | 2% | -14 | -9 | 6 | -63*
Cc1ccc(N2CCN(S(=O)(=O)c3ccc(F)c(C)c3)CC2)c(C)c1 | -12 | ? | -21 | -3 | 1 | -51*
CN(C)c1ccc(/C=C2\C(=N)N3C(=NC2=O)Sc2cc(S(C)(=O)=O)ccc23)cc1 | -1 | 1% | -8 | . | 78* | .
Nc1nnc(SCC(=O)Nc2nccs2)s1 | -5 | 6% | -43* | -3 | 1 | -3
Nc1nonc1-n1nnc(C(=O)N/N=C/c2ccco2)c1-c1ccccc1 | 6 | 2% | 6 | 8 | 5 | 10
COCCNC(=O)c1cccc(OC2CCN(Cc3ccccc3OC(F)F)CC2)c1 | -6 | -5% | -23 | -11 | 1 | 8
Cc1ccc(C)c(-c2cc(C(=O)Nc3nccs3)c3ccccc3n2)c1 | -7 | ? | -10 | 32* | 2 | 5
c1ccc(COc2ccc(-c3csnn3)cc2)cc1 | -5 | ? | -5 | -1 | 5 | -61*
Cc1ccc(C)c(NC(=O)c2cc(S(=O)(=O)N3CCCCC3)ccc2N2CCOCC2)c1 | -11 | -1% | 0 | -5 | 4 | -7
COc1ccc(NC(=O)CSc2nnc(Cc3cccn3C)n2-c2ccc(C)cc2)cc1OC | -3 | 0% | -39* | 30* | 0 | 106
CCc1nc2c(OCCC3CCCCC3)cccn2c1N(C)C(=O)C1CC1 | . | . | . | -20 | . | -66*
CCOC(=O)C1CCN(C(=O)CN2c3ccc(CC)cc3-c3ccccc3S2(=O)=O)CC1 | -1 | . | -33* | -11 | 6 | .
COc1cccc(CNC(=O)c2cccc(NC3=NC4CS(=O)(=O)CC4S3)c2)c1 (centres undefined) | -1 | 6% | 3 | 1 | 4 | 9
Cc1cccc(-n2c(SCC(=O)c3ccccc3)nnc2-c2ccc(Br)cc2)c1 | -2 | 8% | 11 | 2 | 3 | .
CC(C)OC(=O)CSc1nc2ncccc2[nH]1 | 1 | 5% | -3 | -3 | 6 | 19
COc1ccc(-c2nn3c(-c4ccccc4)nnc3s2)cc1 | -2 | -1% | -31* | -2 | 1 | -13
O=C(Oc1ccc(Cl)c2cccnc12)c1ccco1 | -8 | ? | 5 | -40 | 0 | -138*
CCc1nc2c(OCc3ccc(OC)cc3)cccn2c1N(C)C(=O)c1ccco1 | . | . | . | 4 | . | -5
